Several values for one entry are separate records, joined by “and”; a condition that tells them apart may be missing. Identical values can stand only once. Results filed as inconclusive are left out. Activity calls are given as the source filed them. Unless noted, calls follow the shape of the dose curve; as a rule, active = well fitted curve in the direction sought with a large enough effect; inconclusive = small, poorly fitted or top-dose-only effect, or another doubt; inactive = no such curve, though single readings can be large; an effect the other way counts as inactive or inconclusive.

Assay [1] can be described thus: Cell Viability - H-4-II-E (AID 543).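 Also: cells exposed to compound for 40 hours; % is scaled to controls: 0 for no effect and ±100 for the full control effect; nearly all actives have a fitted effect of over 35% in size.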 In short, it runs like this:
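Cells seeded at 1500 per well and rested 5 hr; compounds added; 40 hr incubation at 37 °C; CellTiter-Glo added, 20 min at room temperature; luminescence read. Hill-equation fits gave AC50.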

Assay [2] can be described thus: Cell Viability - SH-SY5Y (AID 544).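 Also: cells exposed to compound for 40 hours; nearly all actives have a fitted effect of over 55% in size.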 To be noted: SH-SY5Y neuroblastoma cell viability; viability change, negative = cytotoxic: at 92.2 µM (top of the series). The gist of the method: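 Cells were plated at 1500 per well and allowed 5 hr at 37 °C. Compounds were added across a concentration range and incubated 40 hr at 37 °C. CellTiter-Glo was added for 20 min at room temperature before luminescence reading.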

Assay [3] is described as follows: Cellular Toxicity (caspase-3) Jurkat (AID 655).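 Also: cells exposed to compound for 16 h at 37 °C before reading.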 Also: potency is read from the fitted curve at half-maximal effect. Conditions: Jurkat caspase-3 activation, luminescence; caspase-3 activation: at 92.2 µM (top of the series), DMSO = 0%, tamoxifen = 100%. In short, it runs like this: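 Jurkat cells (5000/well) in complete medium were treated with compounds for 16 hr at 37 °C, then Caspase-Glo 3/7 luminescence was read after 20 min at room temperature. Data normalized to DMSO (basal) and 100 uM tamoxifen (100%); AC50 from Hill fit.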

The nature of assay [4]: MultiTox-Fluor Cytotoxicity Assay - LYMP1-003 - Live Cells (AID 962).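 Also: cells exposed to compound for 16 hours at 37 °C; 0% = DMSO only and full loss = 92 µM tetraoctylammonium bromide; cytotoxic hits lower the live-cell protease signal.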 In short, it runs like this: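 Acute cytotoxicity is scored as a drop in live-cell protease activity in human lymphoblastoid LYMP1-003 cells after 16 hr compound exposure at 37 C. AC50 values come from Hill-equation modelling of concentration-response data.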
A short description of assay [5]: Cell Viability - LYMP2-004 (AID 966).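 Also: plate controls were DMSO only for no effect and tetraoctylammonium bromide control for full effect; nearly all actives have a fitted effect of over 65% in size.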 The gist of the method:
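qHTS cytotoxicity: human lymphoblastoid line, 24 hr compound treatment, 37 C, complete medium. Viability read as cellular ATP via luciferase luminescence; tetraoctylammonium bromide served as positive control.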

Assay [6] is described as follows: Cell Viability - LYMP2-015 (AID 971).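 Also: 0% = DMSO only and full effect = 92 µM tetraoctylammonium bromide; nearly all actives have a fitted effect of over 55% in size.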 The gist of the method: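 Cells are seeded at 2500 per well and incubated 5 hr at 37 C. Compounds are added across a concentration series for 24 hr at 37 C. CellTiter-Glo is added, and luminescence is read after 30 min at room temperature.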
The nature of assay [7]: Cell Viability - LYMP2-019 (AID 973).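 Also: 0% = DMSO alone and full effect = 92 µM tetraoctylammonium bromide; nearly all actives have a fitted effect of over 55% in size.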 The gist of the method: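 Cytotoxicity is scored as a concentration-dependent drop in cellular ATP after cells (2500/well) receive compound for 24 hr at 37 C. Tetraoctylammonium bromide serves as positive control.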
A short description of assay [8]: Cell Viability - LYMP2-021 (AID 974).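 Also: compound exposure lasts 24 hours at 37 °C; % is scaled to controls: 0 for no effect and ±100 for the full control effect; nearly all actives have a fitted effect of over 55% in size.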 The gist of the method: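 Loss of cellular ATP, measured with a luciferase-based CellTiter-Glo readout, serves as the toxicity signal in human lymphoblastoid cells treated for 24 hours at 37 C. Potency is reported as AC50 from a standard Hill model.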
The nature of assay [9]: Cell Viability - LYMP2-025 (AID 976).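 Also: plate controls were DMSO only for no effect and tetraoctylammonium bromide control for full effect.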 In short, it runs like this: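 Acute cytotoxicity is scored as a concentration-dependent fall in intracellular ATP, measured by luciferase luminescence, in human lymphoblastoid LYMP2-025 cells exposed to compound for 24 hours at 37 C. AC50 values come from standard Hill fits.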
Assay [10] in a line: Cell Viability - LYMP2-006 (AID 978). Also: % is scaled to controls: 0 for no effect and ±100 for the full control effect; nearly all actives have a fitted effect of over 60% in size. In short, it runs like this:
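Human lymphoblastoid cells, 2500 per well, were preincubated 5 hr at 37 C, then exposed to compounds for 24 hr at 37 C in complete medium. Viability was read as intracellular ATP by CellTiter-Glo luminescence; AC50 from Hill-equation fits of qHTS concentration-response data.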

A short description of assay [11]: Cell Viability - LYMP2-007 (AID 979).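 Also: cells exposed to compound for 24 h before reading; nearly all actives have a fitted effect of over 60% in size.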 Also: potency is read from the fitted curve at half-maximal effect. The gist of the method: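 Cells are seeded at 2500 per well and rested 5 hr. Compounds are then added over a concentration series for 24 hr at 37 C. CellTiter-Glo is added for 30 min at room temperature before luminescence reading.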
Assay [12] can be described thus: Cell Viability - LYMP2-014 (AID 983).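 Also: plate controls were DMSO only for no effect and 92 µM tetraoctylammonium bromide for full effect; nearly all actives have a fitted effect of over 50% in size.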 The gist of the method:
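Cells are plated at 2500/well and left 5 hr at 37 C. Compounds are added across a concentration range and incubated 24 hr at 37 C in complete medium. CellTiter-Glo is added, and luminescence is read after 30 min at room temperature.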

A short description of assay [13]: Cell Viability - LYMP2-018 (AID 985).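 Also: compound exposure lasted 24 hr at 37 °C; plate controls were DMSO only for no effect and tetraoctylammonium bromide at 92 µM for full effect; nearly all actives have a fitted effect of over 50% in size.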 In short, it runs like this:
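Seed 2500 lymphoblastoid cells per well, incubate 5 hr at 37 C, add compound and incubate 24 hr at 37 C, add CellTiter-Glo, wait 30 min at room temperature, then read luminescence.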

The nature of assay [14]: Cell Viability - LYMP2-020 (AID 986). In short, it runs like this: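 Seed 2500 cells per well and incubate 5 hr at 37 C. Add compounds at a concentration series and incubate 24 hr at 37 C. Add CellTiter-Glo, wait 30 min at RT, read luminescence, and fit a Hill curve for AC50.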
Assay [15] in a line: Cell Viability - LYMP2-022 (AID 987). The gist of the method:
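Cells were seeded at 2500 per well, rested 5 hr at 37 C, and treated with titrated compounds for 24 hr at 37 C. Cellular ATP was then quantified by luciferase luminescence, and AC50 values were derived from Hill-modelled concentration-response curves.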

A short description of assay [16]: Cell Viability - LYMP2-026 (AID 989). Also: % is scaled to controls: 0 for no effect and ±100 for the full control effect; nearly all actives have a fitted effect of over 50% in size. In short, it runs like this:
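Cells are seeded at 2500 per well and held 5 hr at 37 C. Compounds are added in concentration series for 24 hr, then CellTiter-Glo reagent is applied and luminescence read.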

The nature of assay [17]: Cell Viability - LYMP1-002 - Assay at 40 hr (AID 994).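 Also: 0% = DMSO only and full inhibition = 92 µM tetraoctylammonium bromide; nearly all actives have a fitted effect of over 60% in size.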 In short, it runs like this: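 Cells are plated at 2500 per well and rested 5 hr at 37 C. Compounds are added and incubated 40 hr at 37 C. CellTiter-Glo reagent is added for 30 min at room temperature before luminescence is read.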
Assay [18] is described as follows: qHTS assay for small molecule agonists of retinoid X receptor alpha signaling (AID 588544). Conditions: HEK293T RXRa-UAS-bla, beta-lactamase reporter, 18 h; 530 nm emission. On the technique in general: In qHTS, concentration-response curves come from the screen itself.
The nature of assay [19]: qHTS assay for small molecule antagonists of the retinoid-related orphan receptor gamma (ROR-gamma) signaling pathway - cell viability counter screen (AID 720652; active = well fitted curve in the direction sought with a large enough effect in the repeat runs; an effect the other way counts as inactive or inconclusive;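 also: CHO reporter cells with doxycycline-induced ROR-gamma expression; compound exposure lasted 16 hr before ATP read; % is scaled to controls: 0 for no effect and ±100 for the full control effect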). The gist of the method: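 Steps: seed CHO cells bearing TET-inducible ROR and ROR response element-luciferase; rest 5 hr at 37 C; add compound, then doxycycline; incubate 16 hr; add CellTiter-Glo and read luminescence as ATP-based viability.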

Assay [20] in a line: Cell Viability - LYMP2-001 (AID 921).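 Also: 0% = DMSO only and full inhibition = tetraoctylammonium bromide control wells; nearly all actives have a fitted effect of over 70% in size.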 In short, it runs like this: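 Human lymphoblastoid cells (Coriell), 2500 per well, were preincubated 5 hr at 37 C, then exposed to compounds in complete medium for 24 hr at 37 C. Cellular ATP was read by CellTiter-Glo luminescence; AC50 from Hill fits of concentration-response data.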

`NC1CCC(CC2CCC(N)CC2)CC1` (stereo unspecified): the Potency entry in assay [1], in assay [2], in [5], in [6], in assay [7] and in assay [8] was “inactive” throughout. Also, the Potency result in assay [9], in assay [10], in [11], in assay [12], in assay [13] and in assay [14] was “inactive” in each case. The Potency entry in assay [15], in assay [16], in assay [17] and in assay [19] was “inactive” in each case. For the same compound, the caspase-3 activation in [3] is 0.418% (inactive). Further, in [4], the result was inactive. For the same compound, the max response in assay [18] is 8.4%.
In the case of `Oc1ccc(Cl)c(Cl)c1`, the Potency entry in [1], in assay [2], in [20], in assay [5], in [6] and in assay [7] was “inactive” throughout. Moreover, the Potency entry in assay [8], in assay [9], in assay [10], in assay [11], in assay [12] and in [13] was “inactive” throughout. The Potency entry in [14], in assay [15], in assay [16], in assay [17] and in assay [19] was “inactive” in each case. Further, the caspase-3 activation in assay [3] is -1.55% (inactive). For the same compound, the result in [4] was inactive. Further, the max response in assay [18] is -8.76%.
For `CCCCC(=O)Cl`, the Potency entry in assay [1], in assay [2], in assay [20], in assay [5], in assay [6] and in assay [7] was “inactive” in each case. In addition, the Potency entry in assay [8], in assay [9], in assay [10], in assay [11], in [12] and in assay [13] was “inactive” each time. In addition, the Potency result in assay [14], in [15], in assay [16], in assay [17] and in [19] was “inactive” in each case. Besides, in [3], the caspase-3 activation is 1.28% (inactive). The compound was called inactive in [4]. Besides, in assay [18], the max response was -18.9%.
For `[N-]=[N+]=[N-]`, the Potency result in assay [1], in assay [2], in assay [20], in [6], in [7] and in [8] was “inactive” in each case. For the same compound, the Potency result in [9], in assay [10], in [11], in assay [12], in [13] and in assay [14] was “inactive” throughout. Further, the Potency entry in [15], in assay [16], in assay [17] and in assay [19] was “inactive” throughout. The caspase-3 activation in [3] was 1.16% (inactive). Besides, the compound was called inactive in assay [4]. In [18], the max response was -2.08%.
For `CC(C)(C)C(O)(CCc1ccc(Cl)cc1)Cn1cncn1` (stereo unspecified), the Potency result in [1], in [2], in [20], in [5], in assay [6] and in assay [7] was “inactive” in each case. The Potency entry in assay [8], in [9], in assay [10], in assay [11], in assay [12] and in assay [13] was “inactive” each time. In addition, the Potency entry in [14], in assay [15], in assay [16], in [17] and in assay [19] was “inactive” each time. The caspase-3 activation in [3] is 2.58% (inactive). Further, in [4], the result was inactive. In assay [18], the max response was -9.24% and 6.75%.
Take `CCOP(=S)(OCC)Oc1nc(Cl)c(Cl)cc1Cl`: the Potency entry in assay [1], in assay [2], in assay [20], in assay [5], in assay [6] and in assay [7] was “inactive” throughout. Besides, the Potency entry in [8], in assay [9], in [10], in assay [11], in [12] and in assay [13] was “inactive” throughout. Also, the Potency result in assay [14], in assay [15], in [16], in assay [17] and in assay [19] was “inactive” each time. Moreover, the caspase-3 activation in [3] is -1.27% (inactive). In addition, the outcome in [4] was inactive. Also, the max response in assay [18] is -1.15%.
As to `Nc1cccc2ccccc12`, the Potency entry in [1], in assay [2], in assay [5], in assay [9], in assay [12] and in assay [13] was “inactive” in each case. Also, the Potency entry in assay [14], in assay [16], in [17] and in [19] was “inactive” in each case. The Potency in [3] is 25.1 µM (active); in assay [11], 39.8 µM (active). Besides, the compound was called inactive in assay [4].
In the case of `Nn1cnnc1`, the Potency entry in assay [1], in [2], in assay [20], in assay [5], in assay [6] and in [7] was “inactive” in each case. Moreover, the Potency entry in assay [8], in [9], in assay [10], in assay [11], in assay [12] and in [13] was “inactive” throughout. Also, the Potency entry in [14], in [15], in [16], in assay [17] and in assay [19] was “inactive” throughout. Moreover, in assay [3], the caspase-3 activation is 0.14% (inactive). Also, the result in [4] was inactive. Also, the max response in [18] turned out to be 6.31%.

The record behind these values is PubChem BioAssay (NCATS).
